Screens deposited in PubChem by several laboratories.
An excerpt weighted towards active compounds, which were near 3.8% of everything screened.
ADAM17 inh = inhibitors of human ADAM17; P78536; recombinant ADAM17, EDANS/DABCYL FRET peptide cleavage; inhibition, % at 6.95 µM; hit rate 0.83% among 370,000; AID 720648;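 active = inhibition above the mean of compounds lying between control limits plus 3 SD, set per campaign, cut at about 8.5% in these data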;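 note: 0% = DMSO-only wells as the low control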
Ecoli rRNA inh = inhibitors of bacterial rRNA selective over humanized ribosomes | hit rate 1.6% among 350,000 | GFP signal change (wild-type ribosome), % (test concentration not listed) | E. coli WT GFP vs humanized-ribosome RFP mutants, fluorescence, 24 h; stronger effect = lower value; DMSO median 0, no signal -100;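 active = significant combined selectivity score with lowered wild-type GFP, culture density cut under 30%, mutant RFP and density less affected; inactive = any of these conditions unmet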
proKLK7 act = activates the human kallikrein-7 zymogen; P49862; purified proKLK7, EDANS-DABCYL substrate fluorescence; 100% is mature enzyme control, 0% vehicle; AID 652039; activation, % at 7 µM; hit rate 0.9% among 370,000;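 active = activation above the mean of all tested compounds plus 3 SD, computed per campaign excluding outliers beyond control limits, cut at about 13% in these data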
ADAM10 inh = ADAM10 inhibition, QFRET primary screen; recombinant ADAM10, EDANS/DABCYL FRET peptide cleavage, 3 h; inhibition, % at 7 µM; O14672; hit rate 0.62% among 370,000;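 active = inhibition above a per-campaign cutoff equal to the mean of compounds falling between control-based bounds plus 3 SD, cut at about 20% in these data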;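 note: 0% = DMSO wells while the 100% control is not disclosed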
Target sequence (O14672 214-748 limits assumed): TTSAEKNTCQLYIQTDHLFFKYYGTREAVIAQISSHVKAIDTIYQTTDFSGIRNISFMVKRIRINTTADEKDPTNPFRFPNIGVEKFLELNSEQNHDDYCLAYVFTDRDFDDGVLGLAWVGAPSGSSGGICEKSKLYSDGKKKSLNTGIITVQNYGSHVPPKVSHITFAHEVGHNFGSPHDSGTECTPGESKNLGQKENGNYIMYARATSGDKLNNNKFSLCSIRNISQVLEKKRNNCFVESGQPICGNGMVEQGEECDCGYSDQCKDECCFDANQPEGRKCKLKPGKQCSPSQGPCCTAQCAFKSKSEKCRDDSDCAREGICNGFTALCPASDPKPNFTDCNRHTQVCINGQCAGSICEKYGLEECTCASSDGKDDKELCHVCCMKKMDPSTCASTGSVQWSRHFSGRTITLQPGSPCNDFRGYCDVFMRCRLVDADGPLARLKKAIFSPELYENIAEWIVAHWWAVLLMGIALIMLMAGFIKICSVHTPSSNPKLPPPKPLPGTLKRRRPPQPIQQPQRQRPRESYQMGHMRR
FGF22 binding = FGF22 (human) thermal shift binding; Q9HCT0; recombinant FGF22 thermal shift, SYPRO orange fluorescence; percent of sucrose octasulfate shift, DMSO zero; activity (Tm shift, normalised), % at 9.99 µM; hit rate 1.5% among 340,000;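 active = mean Tm shift, scaled 0 neutral to 100 positive control, at about 1.3% or above, every replicate too, limit read from the data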
Numbers without * were called inactive; i = inactive; . = not tested or not shown; ! = repeats disagree.

SMILES | ADAM17 inh | Ecoli rRNA inh | proKLK7 act | ADAM10 inh | FGF22 binding
Cc1cccn2c(=O)c3cc(C(=O)NCCc4ccccc4)c(=N)n(Cc4ccco4)c3nc12 | -218 | 14 | -8 | i | 0
CCCNC(=O)N1CC2(CCN(C(=O)C3CCC3)CC2)c2c([nH]c3cc(OC)ccc23)[C@@H]1CO | . | -1 | . | . | 0
CO[C@H]1CN(C)C(=O)c2ccc(NC(=O)C3CC3)cc2OC[C@@H](C)N(Cc2ccccc2)C[C@@H]1C | . | -6 | . | . | 0
C[C@H]1CN([C@@H](C)CO)C(=O)c2cccc(NC(=O)Nc3ccc(C(F)(F)F)cc3)c2O[C@@H]1CN(C)C(=O)Nc1ccc(F)cc1 | 6 | 9 | 0 | 23* | -1
CCOC(=O)c1c(NC(=O)/C=C/C(=O)O)sc(C)c1-c1ccc(C(C)(C)C)cc1 | 1 | -32 | 0 | 10 | 1.7*
CC(C)(C)n1nnnc1C(c1ccc2ncccc2c1)N1CCC(O)CC1 (stereo unspecified) | 0 | . | 0 | 4 | 44*
COC(CNC(=O)c1ccc2nc(-c3cccs3)c(-c3cccs3)nc2c1)OC | -10 | -22* | -2 | -28 | 0
CCCNC(=O)Cn1c(=O)/c(=C/c2ccc(-c3cccc([N+](=O)[O-])c3)o2)s/c1=C\C(=O)C(C)(C)C | 4 | 11 | 0 | -5 | 44*
C[C@@H]1CN([C@@H](C)CO)S(=O)(=O)c2ccc(C#CC3CC3)cc2O[C@H]1CN(C)C(=O)Cc1ccncc1 | . | -4 | . | . | 0
CN(Cc1ncc[nH]1)C(=O)CC1C(=O)NCCN1Cc1c(F)cccc1Cl (stereo unspecified) | -1 | 7 | 0 | 5 | 0
CSc1ccccc1NC(=O)COC(=O)Cc1cccs1 | 2 | 15 | 0 | 1 | 43*
CC(C)SCC(=O)Nc1ncc2c(n1)-c1ccccc1CC2 | -95 | 5 | 0 | -268 | 44*
COc1cc(SC)ccc1C(=O)Nc1ccc2c(c1)OCCO2 | -5 | -25* | 1 | -7 | 0
N#CC1=C2N=C(N)c3ccccc3N2C2=C(C(=O)CCC2)C1c1ccc(F)cc1 (stereo unspecified) | -2 | -32* | 0 | -8 | 0
NC(=S)NN=C1CCSCC1 | -3 | -1 | 0 | -7 | 43*
Cc1ccc2[nH]c(=O)c(CN(Cc3nnnn3C3CCCC3)C3CCCCC3)cc2c1 | -37 | . | 1 | -121 | .
COc1ccc(C)cc1NC(=O)c1nnn(Cc2cc(C)ccc2C)c1N | -3 | 2 | 0 | -11 | 0
COc1ccc(CN(C(=O)c2ccc(CN3CCOCC3)o2)C(C(=O)NCC2CCCO2)c2ccc(F)cc2)cc1 (stereo unspecified) | -4 | 1 | 1 | -5 | 0
CC1=CC(C)(C)NC(=S)N1c1ccc([N+](=O)[O-])cc1 | 0 | -1 | 0 | -1 | 43*
COc1ccc(CC(=O)OCC(=O)c2c[nH]c3ccccc23)cc1 | 0 | -23 | -1 | -7 | 0
CC1CCCN(C(=O)Cc2cccc3ccccc23)C1 (stereo unspecified) | -6 | -29* | 0 | 5 | 0
COc1ccc(CN2C[C@@H](C)[C@@H](OC)CN(C)C(=O)c3cc(NC(C)=O)ccc3OC[C@H]2C)cc1 | . | 1 | . | . | 0
COC(=O)Nc1ccc(SCC(=O)c2ccc(Cl)cc2)cc1 | 2 | -37 | 1 | 8 | 0
O=C1Nc2ccccc2N=C(c2ccccc2)c2ccccc21 | -1 | -28* | 0 | 3 | -1
COc1ccccc1C#Cc1ccc([C@H]2[C@@H](C#N)N(C(=O)C3CC3)[C@H]2CO)cc1 | . | 3 | . | . | 0
SMILES | ADAM17 inh | Ecoli rRNA inh | proKLK7 act | ADAM10 inh | FGF22 binding
COc1ccccc1-c1cnc2c(c1)C(=O)N([C@H](C)CO)C[C@H](C)[C@H](CN(C)Cc1ccncc1)O2 | . | -1 | . | . | 0
Cn1c(=O)c2cc(NC(=S)NCc3ccccc3F)ccc2n1Cc1cccc(C(F)(F)F)c1 | -228 | -3 | -2 | i | 3.9*
NC(=O)C1CCN(C2=C(NS(=O)(=O)c3ccc(Cl)cc3)C(=O)c3ccccc3C2=O)CC1 | 0 | -21* | 0 | 2 | -1
COc1ccc(CC2(CO)CCN(Cc3cnc(-c4ccccc4C)nc3)CC2)cc1 | -4 | -4 | 0 | -5 | 44*
COc1ccc(N(CC(=O)Nc2ccccc2C(=O)N2CCOCC2)S(=O)(=O)c2ccc(F)cc2)cc1 | 3 | . | 0 | 3 | .
COCC(C)n1c(SCc2nc(N)nc(Nc3ccccc3C)n2)nc2ccccc2c1=O (stereo unspecified) | 0 | . | 0 | 2 | .
Cc1nc(-c2ccc3c(c2)OCCO3)cs1 | 1 | 5 | 0 | 0 | 43*
